Consider 7 compounds from PubChem BioAssay (EPA / NIEHS).

Values joined by “and” are separate entries in the source; they are usually repeats but may differ in a detail not shown here. Equal entries are not always repeated. Records with an inconclusive call do not appear. More than one record can exist for a structure, and the calls need not agree. Active and inactive are the calls of the source. The calls were made as follows, unless noted: active = hit-call score of the fitted dose curve at least 0.9, where 1 is the maximum; inactive = score below 0.9.

Assay [1] in a line: CCTE_Mundy_HCI_hNP1_Pro_ResponderAvgInten: CCTE's Proliferation Assay in human neuroprogenitor cells, Mundy Lab (AID 2284224; active = hit-call score of the fitted dose curve at least 0.9, where 1 is the maximum). An outline of the steps:
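Human neuroprogenitors (hNP1, WA09 lineage) receive test chemical after 40 to 44 hours of attachment. A four-hour BrdU pulse begins twenty hours later, followed by fixation and high content imaging; signal is referenced to DMSO controls.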

Assay [2] can be described thus: BSK_BT_PBMCCytotoxicity: PBMC Cytotoxicity Assessment in the BioMAP Diversity Plus: BT Assay (AID 2284225).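 Also: PBMC viability measured by Alamar Blue dye reduction fluorescence.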 To be noted: primary human B cells with PBMC. The procedure, abridged:
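PBMC (75,000/well) pretreated with compound 1 h, then activated with SEB and TSST-1 (20 ng/mL each final), incubated 90 h; Alamar Blue added 6 h, fluorescence read at 546/580 nm. Fitted relative to DMSO.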

Read-out in assay [3]: Secreted IgG (sIgG), gene 3500
As to the kind of experiment: BSK_BT_sIgG: BioMAP Diversity Plus: BT Assay for Secreted IgG (sIgG) Biomarker Activity (AID 2284226). Particulars: primary human B cells with PBMC. An outline of the steps:
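Read-out: ELISA for secreted IgG after 24 h of chemical exposure in a B cell plus PBMC co-culture. Values reflect upward-direction fitting against DMSO negative controls.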

The nature of assay [4]: BSK_BT_Bcell_Proliferation: Viability Assessment in the BioMAP Diversity Plus: BT Assay for B cell Proliferation (AID 2284227). To be noted: primary human B cells with PBMC. An outline of the steps: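 Using a human primary B cell–PBMC co-culture, the assay measures total protein by sulforhodamine B absorbance as a gauge of proliferation after 72 h. Analysis followed the positive fitting direction with DMSO as baseline.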

Read-out in assay [5]: Interleukin 6 (IL6), IL6 (gene 3569)
Nature of the assay: BSK_BT_xIL6: BioMAP Diversity Plus: BT Assay for Interleukin 6 (IL6) Biomarker Activity (AID 2284228). Particulars: primary human B cells with PBMC. An outline of the steps: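 Human B cell/PBMC co-culture; secreted IL-6 quantified by Luminex xMAP 24 h after chemical dosing, fitted relative to DMSO. Parallel PBMC viability by Alamar Blue after 1 h pretreatment, 20 ng/mL SEB and TSST-1, 90 h incubation.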

Read-out in assay [6]: Tumor necrosis factor (Homo sapiens) (UniProt P01375)
As to the kind of experiment: BSK_BT_xTNFa: BioMAP Diversity Plus: BT Assay for Tumor necrosis factor alpha (TNF-alpha) Biomarker Activity (AID 2284230). To be noted: primary human B cells with PBMC. The procedure, abridged: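 Endpoint derived in the positive direction versus DMSO vehicle. Cells: B cells together with PBMC, exposed 24 h before TNF-alpha in the medium was read on the Luminex xMAP platform.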

Read-out in assay [7]: Vascular cell adhesion molecule 1 (VCAM1), VCAM1 (gene 7412)
Nature of the assay: BSK_MyoF_VCAM1: BioMAP Diversity Plus: MyoF Assay for Vascular cell adhesion molecule 1 (VCAM1) Biomarker Activity (AID 2284231). To be noted: primary human lung fibroblasts. An outline of the steps: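 Primary human lung fibroblasts (BioMAP MyoF system) dosed with chemical, VCAM-1 measured by ELISA 24 hours later. Fitted in the positive direction against DMSO; parallel SRB staining assessed cytotoxicity.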

Read-out in assay [8]: Collagen I, COL1A1 (gene 1277)
Nature of the assay: BSK_MyoF_CollagenI: BioMAP Diversity Plus: MyoF Assay for Collagen I Biomarker Activity (AID 2284238). To be noted: primary human lung fibroblasts. An outline of the steps:
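Primary human lung fibroblasts (MyoF system) treated 24 h; Collagen I quantified by ELISA and fitted in positive direction against DMSO. Parallel SRB total-protein staining assessed overt cytotoxicity.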

Read-out in assay [9]: Collagen III, COL3A1 (gene 1281)
As to the kind of experiment: BSK_MyoF_CollagenIII: BioMAP Diversity Plus: MyoF Assay for Collagen III Biomarker Activity (AID 2284239). To be noted: primary human lung fibroblasts. An outline of the steps: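 Primary human lung fibroblasts (BioMAP MyoF system) exposed 24 h. Collagen III measured by ELISA; positive-direction fit relative to DMSO.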

Assay [10] can be described thus: CCTE_Mundy_HCI_hNP1_Casp3_7: CCTE's Caspase-Glo 3/7 Assay in human neuroprogenitor cells for Apoptosis, Mundy Lab (AID 2284240). An outline of the steps:
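Neuroepithelial-lineage stem cells from WA09 embryonic cells were treated with chemicals after 40–44 h of culture. Twenty-four hours later, caspase-3/7 activation was detected luminescently after a 30 min room-temperature reagent step, with DMSO as baseline.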

Assay [11] in a line: CCTE_Mundy_HCI_hNP1_CellTiter: CCTE's Cell Titer-Glo 2 Assay in human neuroprogenitor cells for Viability, Mundy Lab (AID 2284241; active = hit-call score of the fitted dose curve at least 0.9, where 1 is the maximum). An outline of the steps: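 Measures ATP content in human neural progenitors derived from WA09 embryonic cells. Read-out at 26.5 hours after dosing, with DMSO serving as the negative control and baseline.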
Read-out in assay [12]: Interleukin 17F (IL17F), IL17F (gene 112744)
As to the kind of experiment: BSK_BT_xIL17F: BioMAP Diversity Plus: BT Assay for Interleukin 17F (IL17F) Biomarker Activity (AID 2284243). To be noted: primary human B cells with PBMC. An outline of the steps:
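Human PBMC co-cultured with B cells, compound exposure 24 h; secreted IL-17F quantified by Luminex xMAP, referenced to DMSO control. PBMC viability measured in parallel by Alamar Blue reduction.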

Read-out in assay [13]: Actin alpha 1 (ACTA1), ACTA1 (gene 58)
Nature of the assay: BSK_MyoF_ACTA1: BioMAP Diversity Plus: MyoF Assay for Actin alpha 1 (ACTA1) Biomarker Activity (AID 2284244). Particulars: primary human lung fibroblasts. An outline of the steps: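 Lung fibroblasts, human primary, 24 h compound exposure → a-SMA ELISA. Positive-direction fit vs DMSO control.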

Read-out in assay [14]: Interleukin 2 (IL2), IL2 (gene 3558)
As to the kind of experiment: BSK_BT_xIL2: BioMAP Diversity Plus: BT Assay for Interleukin 2 (IL2) Biomarker Activity (AID 2284245). Particulars: primary human B cells with PBMC. An outline of the steps: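 B cell + PBMC co-culture (human primary), compound added, 24 h incubation; secreted IL-2 measured multiplexed on Luminex xMAP; gain-of-signal fit vs DMSO.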

Read-out in assay [15]: Collagen IV, COL4A1 (gene 1282)
As to the kind of experiment: BSK_MyoF_CollagenIV: BioMAP Diversity Plus: MyoF Assay for Collagen IV Biomarker Activity (AID 2284247). To be noted: primary human lung fibroblasts. The procedure, abridged: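 Steps: dose human lung fibroblasts; culture 24 h; quantify Collagen IV by ELISA; fit increase versus DMSO control. Parallel SRB total-protein staining (0.1% SRB after 10% TCA fixation, 560 nm) tracks overt cytotoxicity.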

Read-out in assay [16]: Monokine induced gamma interferon (MIG), CXCL9 (gene 4283)
As to the kind of experiment: BSK_KF3CT_MIG: BioMAP Diversity Plus: KF3CT Assay for Monokine induced gamma interferon (MIG) Biomarker Activity (AID 2284248). To be noted: primary human keratinocytes with fibroblasts. An outline of the steps: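 Human keratinocyte–foreskin fibroblast co-culture; MIG measured by ELISA 24 h after chemical dosing, fitted upward versus DMSO. Cytotoxicity was assessed in parallel cultures by SRB total-protein staining read at 560 nm.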

Read-out in assay [17]: Vascular cell adhesion molecule 1 (VCAM1), VCAM1 (gene 7412)
Nature of the assay: BSK_BF4T_VCAM1: BioMAP Diversity Plus: BF4T Assay for Vascular cell adhesion molecule 1 (VCAM1) Biomarker Activity (AID 2284249). Particulars: primary human bronchial epithelial cells with fibroblasts. The procedure, abridged: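 Human bronchial epithelial cell and dermal fibroblast co-culture exposed 24 h. VCAM-1 measured by ELISA; parallel SRB total-protein staining for cytotoxicity. Fitted in positive direction relative to DMSO.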

Assay [18] in a line: CCTE_Shafer_MEA_dev_correlation_coefficient_mean: CCTE's Neural Network Formation Assay for Mean Correlation Coefficient, Shafer Lab (AID 2284093). The procedure, abridged: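 Extracellular firing from rat cortical networks on 48-well MEAs, DMSO-referenced, negative fitting direction. Compound present from plating to DIV12; mean pairwise correlation per well integrated over DIV5–12 recordings by trapezoidal AUC.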

Read-out in assay [19]: Basic fibroblast growth factor (bFGF), FGF2 (gene 2247)
As to the kind of experiment: BSK_MyoF_bFGF: BioMAP Diversity Plus: MyoF Assay for Basic fibroblast growth factor (bFGF) Biomarker Activity (AID 2284246). Particulars: primary human lung fibroblasts. The procedure, abridged:
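ELISA-measured bFGF level serves as the read-out, taken 24 h after chemical dosing of human lung fibroblasts. Values represent signal gain over the DMSO negative control.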

Read-out in assay [20]: Interleukin 17A (IL17A), IL17A (gene 3605)
Nature of the assay: BSK_BT_xIL17A: BioMAP Diversity Plus: BT Assay for Interleukin 17A (IL17A) Biomarker Activity (AID 2284229). Particulars: primary human B cells with PBMC. An outline of the steps: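 Co-culture of human B cells and PBMC, dosed for 24 h in 96-well format. Secreted IL-17A measured with Luminex xMAP; gain-direction fitting against DMSO as baseline.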

Tumor necrosis factor (Homo sapiens), sequence (P01375 whole entry, looked up): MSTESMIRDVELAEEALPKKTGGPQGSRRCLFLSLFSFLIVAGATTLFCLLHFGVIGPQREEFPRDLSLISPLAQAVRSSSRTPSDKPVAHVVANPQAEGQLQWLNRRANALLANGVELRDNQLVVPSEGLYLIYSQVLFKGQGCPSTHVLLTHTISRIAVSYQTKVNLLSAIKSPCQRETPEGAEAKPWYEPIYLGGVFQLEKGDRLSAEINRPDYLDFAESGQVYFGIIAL

`OCCCC(F)(F)C(F)(F)C(F)(F)C(F)(F)C(F)(F)C(F)(F)C(F)(F)C(F)(F)F`: the outcome in assay [1], in assay [10], in [11] and in assay [15] was inactive. Also, the half-maximal activity concentration (AC50) in assay [2] is 46.4 µM (active) and 23.2 µM (active); in [3], 45.9 µM (active) and 44.5 µM (active); in assay [4] it was 43.8 µM (active) and 31.8 µM (active); in assay [5] it was 42.7 µM (active) and 21.9 µM (active); in assay [6], 37.1 µM (active) and 37 µM (active); in [7], 12.8 µM (active) and 9.88 µM (active). The half-maximal activity concentration (AC50) in assay [8] was 13 µM (active) and 10.9 µM (active); in assay [9], 13.5 µM (active) and 12.2 µM (active); in assay [12], 22.4 µM (active) and 19.1 µM (active); in assay [13], 10.3 µM (active) and 10.6 µM (active); in assay [14], 43.4 µM (active) and 46.9 µM (active); in assay [15], 7.39 µM (active). In addition, the AC50 is 14.8 µM (active) and 15.3 µM (active) in [16]; 13.9 µM (active) and 16.8 µM (active) in assay [17].

As to `FC(F)(F)C(F)(F)C(F)(F)C(F)(F)C(F)(F)C(F)(F)C(F)(F)CCI`, the compound was called inactive in [18], in [2], in [3], in assay [4], in [5] and in assay [6]. The result in assay [7], in assay [8], in assay [9], in assay [12], in assay [13] and in assay [14] was inactive. Besides, the result in assay [19], in assay [15], in assay [16] and in assay [17] was inactive.

Consider `OCC(O)CC(F)(F)C(F)(F)C(F)(F)C(F)(F)F` (stereo not given), for which the compound was classed as inactive in assay [18], in assay [2], in assay [3], in assay [4], in assay [5] and in [6]. In addition, the result in [8], in assay [9], in assay [12], in assay [13], in assay [14] and in [15] was inactive. For the same compound, the outcome in [16] and in assay [17] was inactive. Moreover, the concentration at half-maximal activity (AC50) in assay [6] was 153 nM (active).

In the case of `NC(O)(C(F)(F)F)C(F)(F)F`, the outcome in assay [18], in [2], in assay [3], in assay [4], in [5] and in assay [6] was inactive. Besides, the outcome in assay [8], in assay [9], in assay [10], in assay [11], in [12] and in assay [13] was inactive. The outcome in assay [14], in assay [19], in [15], in [16] and in assay [17] was inactive.

On to `O=C1c2c(O)ccc(Nc3ccc(CCO)cc3)c2C(=O)c2c([N+](=O)[O-])ccc(O)c21`, for which the half-maximal activity concentration (AC50) is 20 µM (active) in assay [2]; 29.9 µM (active) in assay [3]; 15.5 µM (active) in [4]; 28.9 µM (active) in assay [8]; 30.2 µM (active) in assay [9]; 35.3 µM (active) in assay [12]. Further, the figures for the AC50 in [13] and in [15] were 25.6 µM (active) and 34.1 µM (active), respectively. Further, the outcome in assay [5], in [20], in [6], in [14] and in assay [19] was inactive.

`Nc1cc([N+](=O)[O-])cc(Cl)c1O`: the result in [2], in assay [3], in [4], in assay [5], in [6] and in assay [8] was inactive. The result in assay [9], in assay [12], in assay [13], in assay [14] and in [15] was inactive.

Turning to `O=C(O)C(F)(F)C(F)(F)C(F)(F)C(=O)O`, the outcome in [2], in assay [3], in [4], in assay [5], in assay [20] and in assay [6] was inactive. For the same compound, the outcome in assay [8], in [9], in assay [12], in [13], in assay [14] and in [19] was inactive. Moreover, the outcome in assay [15], in [16] and in assay [17] was inactive.
